Source: PubChem BioAssay (EPA / NIEHS)
Results filed as inconclusive are left out. Active and inactive are the calls of the source. Rule for the calls: active = hit-call score of the fitted dose curve at least 0.9, where 1 is the maximum; inconclusive = response in the unintended direction; inactive = score below 0.9.

Assays:
[1] = target: Estrogen receptor (Homo sapiens) (UniProt P03372); experiment: NVS_NR_hER: NovaScreen (NVS) Nuclear Receptor Binding Assay for human Estrogen Receptor (ER) (AID 2283348)
Estrogen receptor (Homo sapiens), sequence (P03372 whole entry, looked up, the tested form may be a part): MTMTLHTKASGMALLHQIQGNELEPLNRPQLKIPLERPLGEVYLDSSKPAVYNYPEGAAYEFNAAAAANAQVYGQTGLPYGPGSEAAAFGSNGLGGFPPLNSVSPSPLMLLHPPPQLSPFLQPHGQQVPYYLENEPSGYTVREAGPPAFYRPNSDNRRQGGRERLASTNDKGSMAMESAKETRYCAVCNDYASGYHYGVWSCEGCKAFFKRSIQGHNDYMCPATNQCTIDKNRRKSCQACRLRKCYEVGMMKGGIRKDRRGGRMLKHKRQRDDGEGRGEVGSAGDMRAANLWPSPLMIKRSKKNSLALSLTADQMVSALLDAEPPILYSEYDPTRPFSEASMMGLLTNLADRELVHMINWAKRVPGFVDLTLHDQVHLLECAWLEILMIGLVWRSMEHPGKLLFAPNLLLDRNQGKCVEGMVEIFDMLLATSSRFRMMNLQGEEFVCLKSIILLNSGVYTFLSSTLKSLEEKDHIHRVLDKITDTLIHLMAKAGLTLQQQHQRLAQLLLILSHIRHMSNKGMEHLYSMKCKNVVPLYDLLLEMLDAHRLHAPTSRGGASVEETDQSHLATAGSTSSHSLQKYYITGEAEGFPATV
In short: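 MCF7-derived receptor extract, radiolabelled ligand, competitive displacement. Read: scintillation counts at 18 h. DMSO = negative control/baseline. Primary 25 uM duplicate; follow-up concentration–response.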

[2] = target: Estrogen receptor (Homo sapiens) (UniProt P03372); experiment: OT_ER_ERaERa_1440: Odyssey Thera (OT) 24-hour HEK293T Protein-Complementation Assay for Estrogen Receptor-alpha/-alpha Homodimer (AID 2283349);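 note: hits raise fluorescence above DMSO for agonists and antagonists alike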
In short: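 Cells (HEK293T) carrying the fragment-tagged ERα LBD (aa 310-547) pair are treated with chemical for 24 hours. Nuclear and/or cytoplasmic fluorescence is then quantified on a laser scanning cytometer. Activity is scored as signal gain against DMSO.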

[3] = target: Estrogen receptor (Homo sapiens) (UniProt P03372); experiment: OT_ER_ERaERa_0480: Odyssey Thera (OT) 8-hour HEK293T Protein-Complementation Assay for Estrogen Receptor-alpha/-alpha Homodimer (AID 2283351);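 note: rise in fluorescence from reassembled reporter fragments on ERα LBD homodimer in nucleus or whole cell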
In short: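 Read-out: fluorescence intensity rise relative to DMSO, nuclear for agonists, nuclear plus cytoplasmic for antagonists. Construct is the ERα LBD (aa 310-547) homodimer fragment-complementation pair, stably expressed in HEK293T; exposure 8 h.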

[4] = target: Estrogen receptor (Homo sapiens) + Estrogen receptor beta (Homo sapiens) (UniProt P03372+Q92731); experiment: OT_ER_ERaERb_0480: Odyssey Thera (OT) 8-hour HEK293T Protein-Complementation Assay for Estrogen Receptor-alpha/-beta Heterodimer (AID 2283352)
Estrogen receptor (Homo sapiens) + Estrogen receptor beta (Homo sapiens), sequence (P03372 whole entry, looked up, the tested form may be a part): as above
Estrogen receptor (Homo sapiens) + Estrogen receptor beta (Homo sapiens), sequence (Q92731 whole entry, looked up, the tested form may be a part): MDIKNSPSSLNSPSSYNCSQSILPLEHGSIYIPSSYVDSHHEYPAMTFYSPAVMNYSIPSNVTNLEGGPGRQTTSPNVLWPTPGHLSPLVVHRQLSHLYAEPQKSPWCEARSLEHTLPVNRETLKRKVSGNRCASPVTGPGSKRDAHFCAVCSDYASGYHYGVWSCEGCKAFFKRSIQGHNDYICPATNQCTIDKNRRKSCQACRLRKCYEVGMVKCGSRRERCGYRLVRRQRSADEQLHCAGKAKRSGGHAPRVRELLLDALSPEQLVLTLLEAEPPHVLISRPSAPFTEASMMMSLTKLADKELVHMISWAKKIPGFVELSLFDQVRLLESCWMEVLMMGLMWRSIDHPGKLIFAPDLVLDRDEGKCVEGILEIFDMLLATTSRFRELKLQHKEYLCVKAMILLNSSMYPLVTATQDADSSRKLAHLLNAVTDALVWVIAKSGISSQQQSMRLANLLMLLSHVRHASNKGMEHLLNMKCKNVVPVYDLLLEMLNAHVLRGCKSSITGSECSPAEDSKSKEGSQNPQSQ
In short: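 Human HEK293T cells were treated for 8 hours and receptor heterodimerisation was detected through reconstitution of a fluorescent reporter split between ER-alpha and ER-beta ligand-binding domains. Activity was analysed as gain of signal against DMSO.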

[5] = target: Bile acid receptor (Homo sapiens) (UniProt Q96RI1); experiment: NVS_NR_hFXR_Antagonist: NovaScreen (NVS) Nuclear Receptor Binding Assay for human Farnesoid X Receptor Antagonism (FXR) (AID 2283350)
Bile acid receptor (Homo sapiens), sequence (Q96RI1 whole entry, looked up): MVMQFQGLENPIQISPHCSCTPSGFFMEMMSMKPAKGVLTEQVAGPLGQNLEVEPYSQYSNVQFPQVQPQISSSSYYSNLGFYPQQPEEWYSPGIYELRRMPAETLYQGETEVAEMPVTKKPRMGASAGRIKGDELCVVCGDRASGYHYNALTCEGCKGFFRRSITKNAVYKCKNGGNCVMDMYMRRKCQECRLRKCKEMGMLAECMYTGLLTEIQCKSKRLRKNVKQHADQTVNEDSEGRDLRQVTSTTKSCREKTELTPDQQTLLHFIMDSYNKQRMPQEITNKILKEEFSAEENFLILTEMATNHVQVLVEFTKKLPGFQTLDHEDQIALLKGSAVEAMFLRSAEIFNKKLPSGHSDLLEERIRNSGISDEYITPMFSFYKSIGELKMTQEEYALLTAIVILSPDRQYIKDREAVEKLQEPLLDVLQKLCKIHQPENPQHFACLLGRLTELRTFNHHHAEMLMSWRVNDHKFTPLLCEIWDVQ
In short: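 Antagonist-format time-resolved FRET binding assay with extracted human receptor protein, read 1 hour after compound addition. Compounds first screened at 25 uM in duplicate, then actives tested in concentration series, with loss of signal relative to DMSO.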

[6] = target: Androgen Receptor/SRC-1 Co-activator, AR (gene 367) (UniProt P10275); experiment: OT_AR_ARSRC1_0960: Odyssey Thera (OT) 16-hour HEK293T Protein-Complementation Assay for Androgen Receptor/SRC-1 Co-activator (AID 2283353);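 note: actives raise the signal above DMSO so potency reflects increased AR and SRC-1 complex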
Androgen Receptor/SRC-1 Co-activator, AR (gene 367), sequence (P10275 whole entry, looked up, the tested form may be a part): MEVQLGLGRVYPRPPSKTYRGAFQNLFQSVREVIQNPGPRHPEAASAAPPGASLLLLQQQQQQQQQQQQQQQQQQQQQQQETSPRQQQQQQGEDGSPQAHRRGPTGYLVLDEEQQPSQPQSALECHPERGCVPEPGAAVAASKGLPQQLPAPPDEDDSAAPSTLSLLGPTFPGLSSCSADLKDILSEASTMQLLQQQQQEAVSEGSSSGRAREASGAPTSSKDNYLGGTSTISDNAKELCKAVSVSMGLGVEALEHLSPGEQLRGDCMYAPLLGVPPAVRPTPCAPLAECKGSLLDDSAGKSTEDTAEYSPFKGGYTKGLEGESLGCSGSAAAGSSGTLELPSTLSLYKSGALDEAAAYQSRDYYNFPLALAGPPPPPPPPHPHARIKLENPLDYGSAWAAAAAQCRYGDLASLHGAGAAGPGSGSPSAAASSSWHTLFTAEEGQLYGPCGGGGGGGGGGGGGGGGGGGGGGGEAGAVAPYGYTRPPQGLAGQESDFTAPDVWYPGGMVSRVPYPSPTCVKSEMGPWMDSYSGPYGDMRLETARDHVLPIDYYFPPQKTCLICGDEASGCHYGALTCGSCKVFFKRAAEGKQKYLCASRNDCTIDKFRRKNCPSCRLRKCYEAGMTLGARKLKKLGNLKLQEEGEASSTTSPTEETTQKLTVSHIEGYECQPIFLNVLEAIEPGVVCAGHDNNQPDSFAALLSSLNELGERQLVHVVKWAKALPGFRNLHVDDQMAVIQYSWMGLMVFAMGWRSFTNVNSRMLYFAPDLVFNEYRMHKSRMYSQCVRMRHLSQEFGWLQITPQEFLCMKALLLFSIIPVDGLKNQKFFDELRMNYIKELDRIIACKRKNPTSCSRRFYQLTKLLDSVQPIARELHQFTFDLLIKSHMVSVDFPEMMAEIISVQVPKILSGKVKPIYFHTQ
In short: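 Readout: 488 nm nuclear-to-cytoplasmic fluorescence ratio from imaging of at least 400 cells per image, 16 h post-dose. Reporter is Venus YFP complementation between AR and SRC-1 fusions, stably expressed in HEK293T; activity scored upward relative to DMSO.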

[7] = target: Androgen Receptor/SRC-1 Co-activator, AR (gene 367) (UniProt P10275); experiment: OT_AR_ARSRC1_0480: Odyssey Thera (OT) 8-hour HEK293T Protein-Complementation Assay for Androgen Receptor/SRC-1 Co-activator (AID 2283354);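 note: hits raise the complementation signal above DMSO so AC50 marks enhancers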
In short: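 Split-Venus PCA, stable HEK293T, AR/SRC-1 fusions; 8 h exposure. Readout: 488nm N/C fluorescence ratio, ≥400 cells/image; fitted upward vs DMSO baseline.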

[8] = target: Retinoic acid receptor alpha (Homo sapiens) (UniProt P10276); experiment: NVS_NR_hRAR_Antagonist: NovaScreen (NVS) Nuclear Receptor Binding Assay for human Retinoic Acid Alpha Receptor Antagonism (RAR) (AID 2283358)
Retinoic acid receptor alpha (Homo sapiens), sequence (P10276 whole entry, looked up): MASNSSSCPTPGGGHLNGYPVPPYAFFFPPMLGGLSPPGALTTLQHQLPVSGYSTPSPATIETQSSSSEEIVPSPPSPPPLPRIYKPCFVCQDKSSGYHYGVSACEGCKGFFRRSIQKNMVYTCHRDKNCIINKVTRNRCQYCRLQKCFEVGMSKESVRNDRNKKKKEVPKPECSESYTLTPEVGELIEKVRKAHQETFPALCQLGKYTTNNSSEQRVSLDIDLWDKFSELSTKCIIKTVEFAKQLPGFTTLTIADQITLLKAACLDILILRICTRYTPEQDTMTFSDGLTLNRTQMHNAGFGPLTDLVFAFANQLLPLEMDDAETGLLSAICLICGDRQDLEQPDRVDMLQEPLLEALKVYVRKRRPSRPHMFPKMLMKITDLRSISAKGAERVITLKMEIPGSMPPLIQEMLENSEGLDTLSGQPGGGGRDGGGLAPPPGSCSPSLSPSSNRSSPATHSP
In short: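 Read-out: time-resolved FRET binding signal, 2 h post-dose, cell-free extracted protein. Antagonism scored as signal loss versus DMSO negative control. Primary single-concentration screen at 25 uM in duplicate; concentration series for actives.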

c1ccc2ccccc2c1
outcome [1]: inactive
outcome [2]: inactive
outcome [3]: inactive

CCCCCCCCCCCO
outcome [1]: inactive
outcome [2]: inactive
outcome [3]: inactive
outcome [4]: inactive

Cc1cc(F)ccc1-c1cc(N2CC[C@@H](O)[C@H]2CO)ncc1N(C)C(=O)C(C)(C)c1cc(C(F)(F)F)cc(C(F)(F)F)c1
outcome [1]: inactive
outcome [2]: inactive
outcome [5]: inactive
outcome [3]: inactive
outcome [4]: inactive
AC50 [6]: 15.2 µM (active)
AC50 [7]: 23.6 µM (active)

Clc1ccccc1C(c1ccccc1)(c1ccccc1)n1ccnc1
outcome [1]: inactive
outcome [2]: inactive
outcome [3]: inactive

O=c1c(-c2ccc(O)cc2)coc2cc(O)cc(O)c12
outcome [5]: inactive

O=C(O)Cc1cc(I)c(Oc2ccc(O)c(I)c2)c(I)c1
AC50 [5]: 40.3 µM (active)
outcome [8]: inactive
